Source: the supplement of paper PMC8728848
Shown is part of a subset that was picked to be rich in the strongest signals.

Columns and labels:
Assay in all cases: glycan array binding signal (z-score within array); higher = stronger binding
Conditions in all cases: glycan notation: IUPAC condensed, linker removed
[1] = molecular target: Fuc(a1-2)Gal(b1-3)GalNAc(b1-3)Gal(a1-4)Gal(b1-4)Glc
Outline: (§1)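 The binding signal is a Z-score computed within each array. Data were drawn from 3228 arrays in the Consortium for Functional Glycomics database, restricted to those with a known protein sequence. Scores were averaged over arrays of the same protein sequence at different concentrations or buffers, and over linkers, and negative values can be taken as non-binding.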

[2] = molecular target: Fuc(a1-2)Gal(b1-4)GlcNAc(b1-2)[Fuc(a1-2)Gal(b1-4)GlcNAc(b1-4)]Man(a1-3)[Fuc(a1-2)Gal(b1-4)GlcNAc(b1-2)Man(a1-6)]Man(b1-4)GlcNAc(b1-4)GlcNAc
Outline: as §1

[3] = molecular target: Fuc(a1-2)Gal(b1-4)[Fuc(a1-3)]GlcNAc
Outline: as §1

[4] = molecular target: Fuc(a1-2)Gal(b1-4)[Fuc(a1-3)]GlcNAc(b1-2)Man(a1-3)[Fuc(a1-2)Gal(b1-4)[Fuc(a1-3)]GlcNAc(b1-2)Man(a1-6)]Man(b1-4)GlcNAc(b1-4)[Fuc(a1-6)]GlcNAc
Outline: as §1

[5] = molecular target: Fuc(a1-2)[Gal(a1-3)]Gal(b1-3)GalNAc(b1-3)Gal(a1-4)Gal(b1-4)Glc
Outline: as §1

[6] = molecular target: Fuc(a1-2)[Gal(a1-3)]Gal(b1-4)GlcNAc
Outline: as §1

[7] = molecular target: Fuc(a1-2)[GalNAc(a1-3)]Gal(b1-4)GlcNAc(b1-3)GalNAc
Outline: as §1

[8] = molecular target: Fuc(a1-2)[GalNAc(a1-3)]Gal(b1-4)GlcNAc(b1-6)GalNAc
Outline: as §1

[9] = molecular target: Fuc(a1-3)[Gal(b1-4)]GlcNAc(b1-2)Man(a1-3)[Fuc(a1-3)[Gal(b1-4)]GlcNAc(b1-2)Man(a1-6)]Man(b1-4)GlcNAc(b1-4)GlcNAc
Outline: as §1

[10] = molecular target: Fuc(a1-3)[Gal(b1-4)]GlcNAc(b1-3)GalNAc
Outline: as §1

[11] = molecular target: Gal(a1-3)Gal(b1-3)[Fuc(a1-4)]GlcNAc(b1-2)Man(a1-3)[Gal(a1-3)Gal(b1-3)[Fuc(a1-4)]GlcNAc(b1-2)Man(a1-6)]Man(b1-4)GlcNAc(b1-4)GlcNAc
Outline: as §1

[12] = molecular target: Gal(a1-3)Gal(b1-4)GlcNAc(b1-2)Man(a1-3)[Gal(a1-3)Gal(b1-4)GlcNAc(b1-2)Man(a1-6)]Man(b1-4)GlcNAc(b1-4)GlcNAc
Outline: as §1

[13] = molecular target: Gal(a1-3)Gal(b1-4)[Fuc(a1-3)]GlcNAc(b1-2)Man(a1-3)[Gal(a1-3)Gal(b1-4)[Fuc(a1-3)]GlcNAc(b1-2)Man(a1-6)]Man(b1-4)GlcNAc(b1-4)GlcNAc
Outline: as §1

[14] = molecular target: Gal(a1-4)Gal(b1-3)GlcNAc(b1-2)Man(a1-3)[Gal(a1-4)Gal(b1-3)GlcNAc(b1-2)Man(a1-6)]Man(b1-4)GlcNAc(b1-4)GlcNAc
Outline: as §1

[15] = molecular target: Gal(b1-3)GlcNAc(b1-2)Man(a1-3)[Gal(b1-3)GlcNAc(b1-2)Man(a1-6)]Man(b1-4)GlcNAc(b1-4)GlcNAc
Outline: as §1

[16] = molecular target: Gal(b1-3)GlcNAc(b1-3)Gal(b1-4)GlcNAc
Outline: as §1

[17] = molecular target: Gal(b1-3)[Neu5Ac(a2-6)]GlcNAc(b1-4)Gal(b1-4)Glc
Outline: as §1

[18] = molecular target: Gal(b1-4)GlcNAc(b1-3)Gal(b1-4)GlcNAc(b1-2)[Gal(b1-4)GlcNAc(b1-3)Gal(b1-4)GlcNAc(b1-6)]Man(a1-6)[Gal(b1-4)GlcNAc(b1-3)Gal(b1-4)GlcNAc(b1-2)Man(a1-3)]Man(b1-4)GlcNAc(b1-4)[Fuc(a1-6)]GlcNAc
Outline: as §1

[19] = molecular target: Gal(b1-4)GlcNAc(b1-3)Gal(b1-4)GlcNAc(b1-3)Gal(b1-4)GlcNAc(b1-2)Man(a1-3)[Gal(b1-4)GlcNAc(b1-3)Gal(b1-4)GlcNAc(b1-3)Gal(b1-4)GlcNAc(b1-2)Man(a1-6)]Man(b1-4)GlcNAc(b1-4)GlcNAc
Outline: as §1

[20] = molecular target: Gal(b1-4)GlcNAc(b1-3)Gal(b1-4)GlcNAc(b1-3)Gal(b1-4)GlcNAc(b1-2)[Gal(b1-4)GlcNAc(b1-3)Gal(b1-4)GlcNAc(b1-3)Gal(b1-4)GlcNAc(b1-6)]Man(a1-6)[Gal(b1-4)GlcNAc(b1-3)Gal(b1-4)GlcNAc(b1-3)Gal(b1-4)GlcNAc(b1-2)Man(a1-3)]Man(b1-4)GlcNAc(b1-4)[Fuc(a1-6)]GlcNAc
Outline: as §1

[21] = molecular target: Gal(b1-4)GlcNAc(b1-3)Gal(b1-4)GlcNAc(b1-3)Gal(b1-4)GlcNAc(b1-3)Gal(b1-4)GlcNAc(b1-2)Man(a1-3)[Gal(b1-4)GlcNAc(b1-3)Gal(b1-4)GlcNAc(b1-3)Gal(b1-4)GlcNAc(b1-3)Gal(b1-4)GlcNAc(b1-2)Man(a1-6)]Man(b1-4)GlcNAc(b1-4)[Fuc(a1-6)]GlcNAc
Outline: as §1

[22] = molecular target: Gal(b1-4)GlcNAc(b1-3)Gal(b1-4)GlcNAc(b1-3)[Gal(b1-4)GlcNAc(b1-3)Gal(b1-4)GlcNAc(b1-6)]GalNAc
Outline: as §1

[23] = molecular target: Gal(b1-4)GlcNAc(b1-6)[Gal(b1-4)GlcNAc(b1-3)]GalNAc
Outline: as §1

Gal6S(b1-4)GlcNAc6S = molecular target: Gal6S(b1-4)GlcNAc6S
Outline: as §1

GalNAc(b1-3)GlcNAc = molecular target: GalNAc(b1-3)GlcNAc
Outline: as §1

[24] = molecular target: GalNAc(b1-4)GlcNAc(b1-2)Man(a1-3)[GalNAc(b1-4)GlcNAc(b1-2)Man(a1-6)]Man(b1-4)GlcNAc(b1-4)GlcNAc
Outline: as §1

Glc(b1-4)Glc = molecular target: Glc(b1-4)Glc
Outline: as §1

B1: PX14343E-bfa-545-24-545 (Bacteroides fragilis) (protein)
chain: LDRYPQEELSDGSFWKTPDDANKVVSDLYGYLSTWDQDNDINSDNATMGIKWAAGNVSKGIYDPADQGWSGDYANVRQCNLILSKIDEIPDYPEADKTKALGQVYFFRAYIYFNLIRSFGDVPYIDKPLDLKDMEGITRMPRAEVYEKIMADFDKAIAALPTEWGASDYGRVTKGAAMAMKARAALYYGNWDTAATEAKNVMDLGLYELYDKDNTGKYAELFWEKADGCDEFILVTQFNYPDKTHYLMGWECFPTKGWGGMNPTQSLVDAFEDSEGAPISKSKIYDPTDPFKNRDPRLEVDILHDGEEMYGVTIKVAPLASSGSTGINQHNDATETGYYGQKWLDPSLDPLSDGWNMGKDWVHIRYAEVLLTYAEAKNELQGLDPEAFDAVNQVRRRVGMPELQNTDPSKPTYCATQDDLRQRIRNEWRVEFCLEGGKRMWDIRRWGIAKDVLNAPFEGLKYKIVDNPNDPDKKVDGGKMCILYQGDPIILSGSRYSDNNYLFPVPQSEIDLNPALTQNPGY
With B1 as the binder, how does the “glycan array binding signal (z-score)” value [1] read?
The value was -0.281.

And the “glycan array binding signal (z-score)” value [2]?
Its value is -0.211.

And the “glycan array binding signal (z-score)” value [3]?
Its value is -0.665.

And the “glycan array binding signal (z-score)” value [4]?
The value was 0.859.

And the “glycan array binding signal (z-score)” value [5]?
The value was -0.61.

And the “glycan array binding signal (z-score)” value [6]?
Its value is -0.855.

And the “glycan array binding signal (z-score)” value [7]?
The value was -0.508.

And the “glycan array binding signal (z-score)” value [8]?
Its value is 0.103.

What about the “glycan array binding signal (z-score)” value [9] of the same binder?
Its value is 4.63.

What about the “glycan array binding signal (z-score)” value [10] of the same binder?
Its value is 1.3.

What about the “glycan array binding signal (z-score)” value [11] of the same binder?
The value was 2.95.

What about the “glycan array binding signal (z-score)” value [12] of the same binder?
The value was 4.55.

And the “glycan array binding signal (z-score)” value [13]?
Its value is 3.48.

What about the “glycan array binding signal (z-score)” value [14] of the same binder?
Its value is 2.18.

What about the “glycan array binding signal (z-score)” value [15] of the same binder?
Its value is 0.652.

What about the “glycan array binding signal (z-score)” value [16] of the same binder?
The value was -0.675.

What about the “glycan array binding signal (z-score)” value [17] of the same binder?
Its value is -0.838.

What about the “glycan array binding signal (z-score)” value [18] of the same binder?
The value was 1.62.

And the “glycan array binding signal (z-score)” value [19]?
The value was 3.79.

And the “glycan array binding signal (z-score)” value [20]?
The value was 4.56.

What about the “glycan array binding signal (z-score)” value [21] of the same binder?
The value was 2.87.

And the “glycan array binding signal (z-score)” value [22]?
Its value is 2.88.

What about the “glycan array binding signal (z-score)” value [23] of the same binder?
Its value is -0.034.

What about the “glycan array binding signal (z-score)” value (Gal6S(b1-4)GlcNAc6S) of the same binder?
Its value is -0.429.

And the “glycan array binding signal (z-score)” value (GalNAc(b1-3)GlcNAc)?
Its value is 0.169.

And the “glycan array binding signal (z-score)” value [24]?
The value was 1.25.

And the “glycan array binding signal (z-score)” value (Glc(b1-4)Glc)?
The value was 0.195.
